# Reference: PubChem BioAssay (NCATS)
# Results filed as inconclusive are left out. Entries that show only a call come without a potency. Active and inactive are the calls of the source. Unless noted, the call rests on the fitted dose curve; in most records, active means well fitted curve in the direction sought with a large enough effect; inconclusive means small, poorly fitted or top-dose-only effect, or another doubt; inactive means no such curve, though single readings can be large; an effect the other way counts as inactive or inconclusive.
# Columns and labels:
# [1] = target: Guanine nucleotide-binding protein G(i) subunit alpha-1 (Homo sapiens) (UniProt P63096); experiment: qHTS Assay for Inhibitors of RGS12 GoLoco Motif Activity (Green Fluorophore) (AID 879);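 further: negative values mean loss of peptide binding seen as reduced polarization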
# Method in brief: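 Fluorescence polarization assay: 50 nM Gαi1 with 10 nM FITC-labeled RGS12 GoLoco peptide in 10 mM Tris pH 7.5, 150 mM NaCl, 0.1 mM GDP, 0.05% NP40, 10 min at room temperature with compound.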
# [2] = qHTS Assay for Identification of Small Molecule Antagonists for NFkB Signaling Pathway (AID 895; active means well fitted inhibition curve with a large enough effect in the signal ratio, with a control signal flat, not every such curve was filed as active; the % refers to the signal ratio)
# Method in brief: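 Beta-lactamase reporter read-out (460 and 530 nm emission ratio, 405 nm excitation, 2 hrs substrate loading RT) after 5 hr stimulation with 10 pM TNF alpha in compound-treated NFkB-bla ME-180 cells in low-serum medium.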
# [3] = target: Pyruvate kinase (Leishmania mexicana) (UniProt Q27686); experiment: qHTS Validation Assay for Inhibitors of Leishmania Mexicana Pyruvate Kinase (AID 945); further: potency means the concentration at half of the fitted maximal effect
# Method in brief: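 Luminescent ATP detection (PKLight) after a 1 h room-temperature reaction of 0.2 nM LmPYK E451W mutant with 0.5 mM PEP and 0.1 mM ADP at pH 7.2. Activity is normalized to DMSO-only control wells.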
# [4] = target: Pyruvate kinase PKM (Homo sapiens) (UniProt P14618); experiment: qHTS Assay for Activators of Human Muscle Pyruvate Kinase (AID 954; active means well fitted curve in the direction sought with a large enough effect, not every such curve was filed as active)
# Method in brief: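 Purified human PKM2 (0.1 nM) with 0.5 mM PEP (Km) and 0.1 mM ADP in 50 mM imidazole pH 7.2, KCl, MgCl2, 1 h at room temperature; ATP formed read by coupled luciferase luminescence. Normalized to no-enzyme/110 uM thiadiazolimine inhibition; 0.3 nM enzyme column for activation.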
# [5] = target: DNA dC->dU-editing enzyme APOBEC-3G (Homo sapiens) (UniProt Q9HC16); experiment: qHTS for inhibitors of Vif-A3G interactions: Validation (AID 588379)
# Method in brief: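 HeLa cells stably expressing Vif and A3G-eYFP, 700 cells/well, incubated overnight at 37 deg C, then exposed to compound overnight at 37 deg C. Inhibition of Vif-mediated degradation read as increased yellow fluorescence (Ex 488/Em 500-530) by laser-scanning cytometry.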
# [6] = S16 Schwann cell viability assay (CellTiter-Glo assay) (AID 624031);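 further: cellular ATP luminescence as a viability measure; nearly all actives have a fitted effect of over 70% in size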
# Method in brief: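 Untransfected S16 rat Schwann cells; compound 24 h, 37 °C/5% CO2; CellTiter-Glo ATP luminescence. % activity vs no-cell wells and DMSO controls (0%); concentration-effect curves classed by r2, response magnitude, activity.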
# [7] = test system: AA1029; experiment: qHTS profiling for inhibitors of Plasmodium falciparum proliferation (AID 504749); further: nearly all actives have a fitted effect of over 60% in size; details: P. falciparum in erythrocytes, SYBR Green DNA, 72 h; series mostly up to 28.7 µM
# Method in brief: (§1)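 Infected RBCs, 0.3% parasitemia/2.5% Hct final; cpd 72 h, 37 C, 5% CO2; lysis buffer with saponin/triton/SYBR Green I, o/n RT dark; FI 485/535; norm. to artemisinin (0.29 uM) and DMSO.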
# [8] = test system: CP211; experiment: as above; details: P. falciparum in erythrocytes, SYBR Green DNA, 72 h; series mostly up to 28.7 µM
# Method in brief: as §1
# [9] = test system: CP217; experiment: as above; details: P. falciparum in erythrocytes, SYBR Green DNA, 72 h; series mostly up to 28.7 µM
# Method in brief: as §1
# [10] = test system: CP252; experiment: as above; details: P. falciparum in erythrocytes, SYBR Green DNA, 72 h; series mostly up to 28.7 µM
# Method in brief: as §1
# [11] = test system: CP260; experiment: as above; details: P. falciparum in erythrocytes, SYBR Green DNA, 72 h; series mostly up to 28.7 µM
# Method in brief: as §1
# [12] = test system: CP297; experiment: as above; details: P. falciparum in erythrocytes, SYBR Green DNA, 72 h; series mostly up to 28.7 µM
# Method in brief: as §1
# [13] = test system: CP315; experiment: as above; details: P. falciparum in erythrocytes, SYBR Green DNA, 72 h; series mostly up to 28.7 µM
# Method in brief: as §1
# [14] = test system: DIV14; experiment: as above; details: P. falciparum in erythrocytes, SYBR Green DNA, 72 h; series mostly up to 28.7 µM
# Method in brief: as §1
# [15] = test system: DIV17; experiment: as above; details: P. falciparum in erythrocytes, SYBR Green DNA, 72 h; series mostly up to 28.7 µM
# Method in brief: as §1
# [16] = test system: FAB9; experiment: as above; details: P. falciparum in erythrocytes, SYBR Green DNA, 72 h; series mostly up to 28.7 µM
# Method in brief: as §1
# [17] = test system: JCK; experiment: as above; details: P. falciparum in erythrocytes, SYBR Green DNA, 72 h; series mostly up to 28.7 µM
# Method in brief: as §1
# [18] = test system: N140; experiment: as above; details: P. falciparum in erythrocytes, SYBR Green DNA, 72 h; series mostly up to 28.7 µM
# Method in brief: as §1
# [19] = test system: PC15; experiment: as above; details: P. falciparum in erythrocytes, SYBR Green DNA, 72 h; series mostly up to 28.7 µM
# Method in brief: as §1
# [20] = test system: TAB165; experiment: as above; details: P. falciparum in erythrocytes, SYBR Green DNA, 72 h; series mostly up to 28.7 µM
# Method in brief: as §1
# Sequence of DNA dC->dU-editing enzyme APOBEC-3G (Homo sapiens) (Q9HC16 whole entry, looked up): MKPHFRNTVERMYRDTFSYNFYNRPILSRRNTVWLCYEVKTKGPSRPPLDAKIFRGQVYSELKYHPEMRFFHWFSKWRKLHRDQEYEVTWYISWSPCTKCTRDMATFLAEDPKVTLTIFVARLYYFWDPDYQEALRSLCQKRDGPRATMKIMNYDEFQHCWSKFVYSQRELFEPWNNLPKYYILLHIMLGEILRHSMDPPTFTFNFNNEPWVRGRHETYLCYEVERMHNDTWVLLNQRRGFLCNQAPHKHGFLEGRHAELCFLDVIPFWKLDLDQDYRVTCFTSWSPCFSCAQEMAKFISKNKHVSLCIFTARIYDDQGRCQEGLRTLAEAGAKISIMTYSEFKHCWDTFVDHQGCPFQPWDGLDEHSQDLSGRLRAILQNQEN
# Sequence of Guanine nucleotide-binding protein G(i) subunit alpha-1 (Homo sapiens) (P63096 whole entry, looked up): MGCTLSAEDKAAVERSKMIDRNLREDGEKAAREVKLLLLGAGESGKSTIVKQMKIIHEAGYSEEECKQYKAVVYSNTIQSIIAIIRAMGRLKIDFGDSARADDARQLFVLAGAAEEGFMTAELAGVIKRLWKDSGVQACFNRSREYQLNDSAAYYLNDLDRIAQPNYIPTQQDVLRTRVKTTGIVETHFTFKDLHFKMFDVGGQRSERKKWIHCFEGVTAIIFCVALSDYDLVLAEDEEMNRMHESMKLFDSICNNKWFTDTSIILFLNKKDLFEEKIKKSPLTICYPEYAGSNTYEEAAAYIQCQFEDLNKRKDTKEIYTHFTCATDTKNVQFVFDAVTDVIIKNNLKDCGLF
# Sequence of Pyruvate kinase PKM (Homo sapiens) (P14618 whole entry, looked up): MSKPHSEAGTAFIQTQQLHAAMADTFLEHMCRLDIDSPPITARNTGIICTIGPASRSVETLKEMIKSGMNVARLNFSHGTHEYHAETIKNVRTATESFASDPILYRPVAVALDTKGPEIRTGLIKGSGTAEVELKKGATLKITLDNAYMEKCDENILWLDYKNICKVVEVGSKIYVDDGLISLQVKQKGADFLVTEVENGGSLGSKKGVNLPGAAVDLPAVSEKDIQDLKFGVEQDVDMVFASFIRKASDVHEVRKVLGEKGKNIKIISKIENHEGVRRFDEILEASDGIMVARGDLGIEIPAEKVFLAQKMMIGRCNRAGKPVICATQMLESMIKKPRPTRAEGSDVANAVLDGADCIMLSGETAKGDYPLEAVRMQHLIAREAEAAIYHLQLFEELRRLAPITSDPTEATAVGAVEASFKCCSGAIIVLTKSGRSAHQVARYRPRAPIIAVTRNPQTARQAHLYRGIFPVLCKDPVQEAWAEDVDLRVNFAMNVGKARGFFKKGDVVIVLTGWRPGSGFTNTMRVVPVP
# Sequence of Pyruvate kinase (Leishmania mexicana) (Q27686 2-499 E452W): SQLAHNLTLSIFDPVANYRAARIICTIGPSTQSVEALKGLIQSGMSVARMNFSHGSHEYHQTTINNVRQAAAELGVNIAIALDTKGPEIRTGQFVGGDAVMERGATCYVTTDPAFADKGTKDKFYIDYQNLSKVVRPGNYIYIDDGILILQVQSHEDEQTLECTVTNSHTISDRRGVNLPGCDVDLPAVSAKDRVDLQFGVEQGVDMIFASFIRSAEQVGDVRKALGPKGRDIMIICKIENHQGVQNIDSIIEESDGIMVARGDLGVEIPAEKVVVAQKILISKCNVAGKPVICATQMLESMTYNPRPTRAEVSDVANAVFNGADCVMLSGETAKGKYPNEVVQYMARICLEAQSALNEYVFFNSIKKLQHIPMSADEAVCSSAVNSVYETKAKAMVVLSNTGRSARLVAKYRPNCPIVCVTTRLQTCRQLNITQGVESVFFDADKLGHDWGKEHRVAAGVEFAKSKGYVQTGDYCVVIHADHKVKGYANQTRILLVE
smiles,measurement,setting,value
Oc1ccc(/C=C\c2cc(O)cc(O)c2)cc1,outcome,[1],inactive
same,Potency,[2],inactive
same,Potency,[3],2.51 µM (active)
same,outcome,[4],inactive
same,outcome,[5],inactive
same,outcome,[6],inactive
same,Potency,[7],inactive
same,Potency,[8],inactive
same,Potency,[9],inactive
same,Potency,[10],inactive
same,Potency,[11],inactive
same,Potency,[12],inactive
same,Potency,[13],inactive
same,Potency,[14],inactive
same,Potency,[15],inactive
same,Potency,[16],inactive
same,Potency,[17],inactive
same,Potency,[18],inactive
same,Potency,[19],inactive
same,Potency,[20],inactive
